# VACV Venus inh = vaccinia inhibition (Venus reporter); AID 720580; Potency, µM (titrated, usually from 36.5 µM), actives largely listed as inhibitors; Vaccinia virus Venus reporter expression, fluorescence; hit rate 0.46% among 330,000; calls by dose curve; tested in A549 cells; also: nearly all actives have a fitted effect of over 30% in size
# AmpC inh no detg = inhibitors of E. coli AmpC beta-lactamase without detergent; P00811; AmpC nitrocefin hydrolysis, absorbance 480 nm, 0.0001% Triton; Potency, µM (titrated, usually from 57.1 µM), most hits filed as inhibitors; hit rate 0.52% among 330,000; AID 485341; also: nearly all actives have a fitted effect of over 20% in size
# Target sequence (P00811 whole entry, looked up): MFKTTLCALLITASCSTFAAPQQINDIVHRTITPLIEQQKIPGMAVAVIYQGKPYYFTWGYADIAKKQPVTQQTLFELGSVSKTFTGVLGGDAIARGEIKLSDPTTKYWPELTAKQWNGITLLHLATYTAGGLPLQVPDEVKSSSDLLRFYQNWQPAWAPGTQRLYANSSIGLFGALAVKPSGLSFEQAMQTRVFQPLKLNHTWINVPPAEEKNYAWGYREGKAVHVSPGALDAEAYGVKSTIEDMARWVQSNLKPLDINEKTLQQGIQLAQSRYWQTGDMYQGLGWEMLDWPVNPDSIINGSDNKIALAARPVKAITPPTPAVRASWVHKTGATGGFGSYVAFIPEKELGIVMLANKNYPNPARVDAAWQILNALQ
#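 20 mM phosphate pH 7.0 + 0.01% (detergent screen) or 0.0001% Triton X-100; 5.3 nM AmpC reagent; cpd preinc 15 min RT; nitrocefin (800 uM stock) to start; A480 q20 s × 4 min; Activity was normalised to no-enzyme and no-compound control wells.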
# AmpC inh detg = inhibitors of E. coli AmpC beta-lactamase with detergent; AmpC hydrolysis of nitrocefin, absorbance 480 nm, 0.01% Triton; Potency, µM (titrated, usually from 114 µM), usual class: inhibitors; hit rate 0.041% among 370,000; P00811; also: nearly all actives have a fitted effect of over 25% in size
#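 20 mM phosphate pH 7.0 + 0.01% (detergent screen) or 0.0001% Triton X-100; 5.3 nM AmpC reagent; cpd preinc 15 min RT; nitrocefin (800 uM stock) to start; A480 q20 s × 4 min; Activity was normalised to no-enzyme and no-compound control wells.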
# AMA1 RON2 block = inhibitors of Plasmodium falciparum AMA1-RON2 interaction. AlphaScreen AMA1-biotinylated RON2 peptide binding. Potency, µM (top dose mostly 58.2 µM), usual class: inhibitors. hit rate 0.2% among 360,000. AID 720542; also: nearly all actives have a fitted effect of over 45% in size
#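 AMA1 (3D7) with his tag at 25 nM final met compounds first, then biotinylated RON2 peptide at 25 nM; detection used donor plus acceptor beads, 10 µg/mL apiece, read by AlphaScreen after 30 min at room temperature.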
# Vaccinia mCherry = vaccinia inhibition (mCherry reporter). Vaccinia virus mCherry reporter infection, fluorescence. AID 720579. hit rate 0.63% among 310,000. Potency, µM (titrated, usually from 36.5 µM), actives largely listed as inhibitors; calls by dose curve; tested in A549 cells; also: nearly all actives have a fitted effect of over 35% in size
# SARS PLpro yeast = SARS-CoV PLP inhibition in yeast. S. cerevisiae expressing SARS-CoV PLpro, growth rescue. hit rate 0.19% among 330,000. Potency, µM (top dose mostly 32.9 µM), actives largely listed as activators. AID 485353; calls by dose curve; also: nearly all actives have a fitted effect of over 55% in size
# Hits are given with their value; – = inactive; ? = inconclusive; · = no result shown. This is a sample that favours compounds with a hit; in the whole collection about 1.3% have one here. Unless noted, calls follow the shape of the dose curve; as a rule, active = well fitted curve in the direction sought with a large enough effect; inconclusive = small, poorly fitted or top-dose-only effect, or another doubt; inactive = no such curve, though single readings can be large; an effect the other way counts as inactive or inconclusive.
SMILES,VACV Venus inh,AmpC inh no detg,AmpC inh detg,AMA1 RON2 block,Vaccinia mCherry,SARS PLpro yeast
O=C(/C=C/c1ccc([N+](=O)[O-])cc1)/C=C/c1ccco1,·,20µM,–,·,·,–
CCN(CC)S(=O)(=O)c1ccc(Cl)c(NC(=S)NC(=O)C2CCCC2)c1,·,–,–,–,·,–
Cc1csc2ncc(C(=O)N3CCCc4ccccc43)c(=O)n12,–,3.5µM,?,–,–,–
CCC(NC(C)C)C(O)c1ccc(O)c(O)c1 (stereo not given),–,–,–,–,–,–
Cn1cc(C(=O)N/N=C/c2c(O)ccc3ccccc23)ccc1=O,?,–,–,?,?,–
CC(O)(COc1ccccc1)c1ccc2c(c1)CN(Cc1cccc3cccnc13)CCO2 (stereo not given),–,·,·,·,–,·
Cc1cc(C)cc(NC(=O)C2CC23CCN(Cc2ccc4ncccc4c2)CC3)c1 (stereo not given),–,·,·,·,–,·
O=C(N/N=C\c1cc(Br)ccc1O)c1ccc(S(=O)(=O)N2CCCCC2)cc1,?,–,?,–,5.01µM,?
Cn1ccc2c(N3CCCCCC3)cc3c(c21)C1CCC3O1 (stereo not given),–,·,·,32µM,–,·
COc1cc(-c2nnc(NC(=O)CCS(=O)(=O)c3ccc(F)cc3)o2)cc(OC)c1OC,?,–,?,–,?,–
COc1cc2c(NC3CCN(C(C)C)CC3)nc(N3CCCN(C)CC3)nc2cc1OCCOCCN1CCCC1,3.5µM,·,·,·,?,·
COc1cc2nc(CN(CCO)C3CS(=O)(=O)CC3O)nc(N3CCCCC3)c2cc1OC (stereo not given),–,·,·,·,–,·
Cc1csc(C(=O)O)c1-n1cccc1,·,0.28µM,–,–,·,–
O=C(N/N=C/c1ccccn1)c1cc(-c2ccc(Br)s2)[nH]n1,–,–,–,–,–,–
O=c1/c(=C/c2ccccn2)sc2nc3ccccc3n12,–,–,–,–,–,–
O=C1c2cccc3cc(Br)cc(c23)C(=O)N1Nc1ccc(Br)cc1,–,–,–,–,–,–
Cc1ccccc1C(=O)OC1OC(=O)C(Cl)=C1Nc1ccc(C(=O)O)cc1 (stereo not given),–,1.1µM,1.3µM,–,–,–
O=C(O)CC1(CC(=O)N2CCN(CCO)CC2)CCCC1,–,–,–,–,–,–
CCOc1cccc(/C=N/NC(=S)Nc2cc(S(=O)(=O)N3CCOCC3)ccc2N2CCOCC2)c1O,?,–,–,–,7.1µM,–
Cc1ccsc1C1Cc2c(C(=O)NCc3cccnc3)c(=O)cc(C)n2-c2ccccc2S1 (stereo not given),–,·,·,·,–,·
Cc1cccc(C2CC(c3ccc(Cl)cc3)Nc3nc(N)nn32)c1 (stereo not given),·,3.5µM,?,–,·,–
O=C(CSc1n[nH]c(-c2ccccn2)n1)Nc1ccccc1,–,–,–,–,7.9µM,–
Cc1ccc(SCc2[nH]nc3c2C2(CCSCC2)C(C#N)=C(N)O3)cc1,–,28µM,–,–,–,–
COc1ccc(CNC(=O)C2CCN(S(=O)(=O)c3ccc4c(c3)N(C(C)=O)CCO4)CC2)cc1,–,–,–,–,–,–
CC(NC(=O)C1CCOCC1)c1nnc2n1CCN(Cc1ccc(F)cc1)CC2 (stereo not given),–,·,·,·,–,·
SMILES,VACV Venus inh,AmpC inh no detg,AmpC inh detg,AMA1 RON2 block,Vaccinia mCherry,SARS PLpro yeast
Cc1cc(NC(=O)c2sc(Nc3ccc(F)c(Cl)c3)nc2N)no1,–,20µM,–,–,–,–
COc1ccc(N(C(=O)c2ccc(Cl)cc2)S(=O)(=O)c2ccc(C)cc2)cc1,–,·,–,·,–,·
NCCCn1c(C(=O)c2ccc(Cl)cc2)c2ccc([N+](=O)[O-])cc2[n+]1[O-],?,–,–,–,7.1µM,–
Cc1ncc2c(c1CNS(=O)(=O)N(C)C)CCN(C(=O)/C=C/c1ccccc1F)C2,–,·,·,·,–,·
COc1cccc(CN2CCc3nnc(CCc4ccccc4)n3CC2)c1OC,–,·,·,·,–,·
COc1ccc(/C=C(\C#N)c2nc3ccccc3c(=O)[nH]2)cc1OC,–,·,–,·,–,·
O=C(CNC(=O)c1sc2ccccc2c1Cl)NCc1cccc(C(F)(F)F)c1,15.8µM,–,–,–,–,–
CCCCN(CC)CCNC(=O)c1cc2c(-c3ccc(Cl)cc3)nn(C)c2s1,?,–,–,–,10µM,–
CCCc1nc(SCC(=O)N2CCC(Cc3ccccc3)CC2)c2c(=O)n(C)c(=O)n(C)c2n1,–,3.5µM,?,–,–,–
O=C(CCl)NCCNC(=O)c1cc(OCC(F)(F)F)ccc1OCC(F)(F)F,2µM,–,–,–,2µM,–
COc1ccc(C2(C(=O)NCC3Cc4cccc(-c5nc(C)cnc5C)c4O3)CCCC2)cc1 (stereo not given),–,·,·,·,–,·
CC(O)CNc1ncnc2nc[nH]c12 (stereo not given),·,–,–,–,·,–
Cc1occc1C(=O)N/N=C/c1c(O)ccc2ccccc12,?,–,–,–,1.8µM,–
Nc1nn(S(=O)(=O)c2cccc3nsnc23)cc1-c1ccc(Br)cc1,?,20µM,?,?,·,–
CCNc1oc(COc2cccc(C)c2)nc1C#N,–,–,?,–,–,–
O=C(NCCc1nnc2n1CCN(Cc1ccc3c(c1)CCO3)CC2)c1ccco1,–,·,·,·,–,·
CCN(CC)c1ccc(/C=C/c2sc3ccccc3[n+]2CCCCI)cc1,–,·,·,·,–,·
c1cncc(OC2CCN(Cc3ccc4c(c3)CN(Cc3ccc5c(c3)CCO5)CCO4)CC2)c1,–,·,·,·,–,·
CCC1CCCCN1CCCNC(=O)c1ccc2c(c1)N(Cc1ccccc1F)C(=O)c1ccccc1S2(=O)=O (stereo not given),?,·,–,·,–,·
CCC1CN(Cc2cn[nH]c2-c2ccc(OC)cc2)Cc2cc(OC)ccc2O1 (stereo not given),–,·,·,·,–,·
Cn1c(=O)c2c(SCc3c(F)cccc3Cl)nc(CC(C)(C)C)nc2n(C)c1=O,–,3.5µM,–,–,–,–
O=C(NN=Cc1c(O)ccc2ccccc12)c1ccncc1,?,·,·,–,2.5µM,·
Cc1nc(NC(=O)c2ccccc2)sc1-c1csc(Nc2cccc(Cl)c2)n1,·,14µM,–,·,·,–
